# According to PubChem BioAssay AID2685 (National Center for Advancing Translational Sciences (NCATS), 2010):
# The campaign covered roughly 320,000 compounds. About 2,100 (0.66%) were called active. Not shown: some 53% with an inconclusive outcome. Calls follow the shape of the dose curve; as a rule, active = well fitted inhibition curve with a large enough effect in the signal ratio, with a control signal flat (not every such curve was filed as active); inconclusive = small, poorly fitted or top-dose-only effect, or effect the other way, or a change in a side signal; inactive = flat fitted curve, though single readings scatter; the % refers to the signal ratio. The full list was thinned out, with actives kept by preference.
# Test: qHTS Assay for Lipid Storage Modulators in Drosophila S3 Cells;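 as to cell number change: cells counted by Cell Tracker Red CMTPX staining in the red channel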
# Details: BODIPY lipid droplet fluorescence, 18-24 h, cells fed with added oleic acid; cell number change: measured here: cell count max response; series mostly up to 46.1 µM
# Excerpt: NIH Molecular Libraries Probe Production Centers Network [MLPCN] NIH Chemical Genomics Center [NCGC] MLPCN Grant: 1 R03 MH085686-01 Assay Submitter (PI): Beller, Mathias; Max-Planck-Institut fur Biophysikalische Chemie NCGC Assay Overview: Storing lipids as a reservoir for energy or the anabolism of elementary metabolites is a common feature of probably all cells and is conserved from bacteria to humans. The universal cellular lipid storage organelle is the so-called lipid storage droplet (LD). Although ubiquitous, LDs share a simple structure composed of a hydrophobic core that harbors the storage lipids, which is shielded by a droplet-specific phospholipid monolayer to which proteins are attached. The current model of LD biogenesis involves an incorporation of the lipid core into the membrane leaflets of the endoplasmic reticulum (ER) followed by a subsequent budding-like maturation of a LD, which ultimately pinches off. Once released, LD volume can increase by localized lipogenesis or fusion of existing droplet. Storage lipids are re-mobilized enzymatically by lipase activity. Lipase regulation in the adipocyte is heavily studied and involves multiple components including catecholamine signaling, the LD-associated proteins Perilipin and comparative gene identification (CGI-58) and at least two lipases named hormone sensitive lipase (HSL) and adipocyte triglyceride lipase (ATGL). LD regulation outside of the adipocyte is poorly understood and only few components are known. However, there is an urgent need to learn more about ectopic fat depots as mislocalized storage of lipids, for example in the liver or muscle, is an eminent health problem associated with insulin resistance or the metabolic syndrome. We developed a laser-scanning cytometer assay to enable 1,536-well screening and combined the results of the small molecules screen with an RNAi database based on lipid storage.
# Triacsin C (Sigma-Aldrich T-4540), an inhibitor of long-chain fatty acyl CoA synthetase that blocks synthesis of triglycerides, was used as a positive control for lipid under-storage. A total of 23 nL of compound solution of different concentrations were transferred to the assay plates using a Kalypsys pin tool equipped with a 1,536-pin array containing 10-nL slotted pins (FP1S10, 0.457-mm diameter, 50.8 mm long; V&P Scientific). One microliter of oleic acid (400 uM) was added, and the plate was lidded with stainless steel rubber gasket lined lids containing pinholes. […] Fluorescence was detected by excitation of the fluorophores with a 488-nm laser on an Acumen Explorer (TTP Lab Tech). The total intensity in channel 2 (500-530 nm) reflected lipid droplet accumulation. Cells were detected using channel 3 (575-640 nm) with 5-um width and 100-um depth filters. The ratio of the number of objects in PMT channel 2 over the number of objects in PMT channel 3 was also calculated. Percent activity was computed relative to an internal control (100% inhibited lipid droplet deposition due to the presence of 20 uM Triacsin C), which was added to 32 wells/plate.
# Potency is read from the fitted curve at half-maximal effect.
SMILES,Potency,cell number change [%]
O=C(Nc1cccc(C(=O)O)c1)/C(=C\c1ccco1)NC(=O)c1ccccc1,inactive,13
O=C(Nc1ccccc1Cl)/C(Cl)=C(\Cl)S(=O)c1ccccc1 (stereo not drawn),4.61 µM (active),–
O=C(CN(Cc1ccccc1)C(=O)CCC(=O)Nc1ccccn1)NCc1ccc(F)cc1,inactive,7.92
COc1ccc(NC(=O)Cc2ccccc2)cc1,inactive,-1.56
CN=C1SC(CC(=O)Nc2ccc(F)cc2F)C(=O)N1/N=C(\C)c1cccc(OCC(=O)O)c1 (stereo not drawn),inactive,5.65
O=C(COc1nsnc1N1CCOCC1)N1CCOCC1,inactive,-23.3
COc1ccc(N2CCCC2)c(NC(=O)c2ccc([N+](=O)[O-])o2)c1,10.3 µM (active),16.1
COc1cc2c(cc1OC)n(CC(=O)NC1CCCCCC1)n1c(C)cc(=O)nc21,8.2 µM (active),-21.9
CCC(=O)Nc1ccc(NC(=O)c2ccco2)c(OC)c1,inactive,16
Cc1ccc(C(=O)N2CCN(c3ccc(NC(=O)c4cccnc4)cc3)CC2)cc1,inactive,4.57
O=C(Nc1ccccc1NC(=O)c1ccco1)c1ccco1,inactive,-11
CN1CCN(C(=O)/C=C/c2ccc([N+](=O)[O-])cc2)CC1,inactive,-5.05
Cc1cccc(OCC(=O)O/N=C(\N)c2ccccn2)c1C,inactive,-6.52
CC(C)CC(=O)Nc1ccc(C(=O)CN2CCN(c3ccc(O)cc3)CC2)cc1,4.61 µM (active),-10.4
CCCC(=O)Nc1nc(C(=O)OCC)cs1,inactive,-4.4
CCn1c(=O)c(=O)[nH]c2c(=O)oc3ccc(S(=O)(=O)Nc4ccc(OC)cc4)cc3c21,4.61 µM (active),1.26
COCc1cc(CN2CCN(Cc3ccsc3)C(CCO)C2)ccc1OC (stereo not drawn),inactive,9.7
O=C(Nc1nccs1)c1ccc(-c2ccc(F)cc2)o1,inactive,0.674
CNc1c(NS(=O)(=O)c2ccc(OC)c(Cl)c2)c(=O)oc2ccccc12,16.4 µM (active),-27.3
O=C(Nc1c(Cl)ccc2nsnc12)c1ccc([N+](=O)[O-])o1,inactive,11.1
CCOc1ccc(C(=O)OCC(=O)N2CC(C)OC(C)C2)cc1OCC (stereo not drawn),inactive,-6.35
CCc1nnc(NC(=O)CSc2nc3ccccc3o2)s1,inactive,–
C1=C(CCNc2ncnc3nc[nH]c23)CCCC1,16.4 µM (active),-23.9

SMILES,Potency,cell number change [%]
CC(=O)C(=Nc1ccccc1Cl)NNc1ccc(Cl)cc1,23.1 µM (active),-39.5
Nc1cc(C(=O)OCC(=O)N2CCCC2=O)ccc1Cl,inactive,–
Cc1c(C(=O)N2CCN(C(=O)c3ccccc3)CC2)oc2ccc(F)cc12,1.84 µM (active),-15.5
COCCCn1c(C(=O)NCCN2CCOCC2)cc2c(=O)n3ccccc3nc21,1.84 µM (active),5.41
COc1cccc(/C=C2\SC(=O)N(CC(=O)NC3CCS(=O)(=O)C3)C2=O)c1 (stereo not drawn),inactive,0.472
CCOCCCNC(=O)C(Cc1ccccc1)NC(=O)c1ccco1 (stereo not drawn),13 µM (active),-1.42
CC(C)(Oc1ccc(CCNC(=O)c2ccc(-c3ccccc3)o2)cc1)C(=O)O,inactive,7.48
COc1ccc(NC(=O)CSc2nc3ccccc3nc2N2CCCCC2)cc1,inactive,-10.4
CC(=O)c1c(C)[nH]c(C(=O)OCC(=O)N2CC(=O)Nc3ccccc32)c1C,inactive,17.6
Cc1ccc(-c2ccc3nnc(SCC(=O)NCC4CCCO4)n3n2)cc1 (stereo not drawn),inactive,7.62
COc1ccc(C(=O)N2CCN(S(=O)(=O)c3ccc(C)cc3)CC2)cc1S(=O)(=O)N1CCOCC1,inactive,3.33
NS(=O)(=O)c1cccc(NS(=O)(=O)c2ccc3ccccc3c2)c1,inactive,-9.72
CCc1cccc(CC)c1NC(=O)COC(=O)CC1c2ccccc2CCN1S(=O)(=O)c1ccccc1 (stereo not drawn),inactive,0.0752
Cc1ccc(C(=O)N2CCC3(CC2)Oc2ccc(F)cc2C(=O)C32CC(c3ccccc3)=NO2)s1 (stereo not drawn),inactive,11.1
Cc1ccc(OCCC(=O)OCC(=O)Nc2ccc(Cl)cn2)cc1,inactive,-15.3
COc1ccc(OC)c(NC(=O)CC2SC(=Nc3ccc(F)cc3)N(CCC3=CCCCC3)C2=O)c1 (stereo not drawn),inactive,1.52
C=CCNc1nc(C(=O)OCC(=O)c2ccccc2)cs1,inactive,16.2
CN(NS(=O)(=O)c1ccc(F)cc1)c1ncc(C(F)(F)F)cc1Cl,inactive,-16.4
Cc1cc(OC(C)C(=O)NCC2CCC(C(=O)O)CC2)c2c(C)cc(=O)oc2c1 (stereo not drawn),inactive,-0.291
COCC(=O)NCCSc1c(C)[nH]c2ccccc12,inactive,–
COC(=O)c1ccc(/C=C/C(=O)O)cc1,inactive,2.73
Cc1ccc(NC(=O)CSc2nnc(-c3ccncc3)s2)cc1,inactive,5.56
COc1ccc(CCNC(=O)C(NC(=O)OCc2ccccc2)C(C)C)cc1OC (stereo not drawn),inactive,2.79
